A selection follows.
aSyn 5UTR act: Activators working through SNCA 5'UTR binding (MLPCN); alpha-synuclein 5'UTR reporter, activators screen; activity score, % (tested at 7.5 µM), hits read low; hit rate 7.1% among 300,000; AID 1814; in the data active = activity score below about -60%
Numbers without * were called inactive.

SMILES	aSyn 5UTR act
COc1cc(/C=C/C(=O)c2ccc(Cl)s2)cc(OC)c1O	-164.1*
O=C(/C=C/c1ccc(Cl)cc1Cl)NC(=S)Nc1ccc(CN2CCOCC2)cc1	-71.1*
Cc1cccc(N(C)S(=O)(=O)c2ccc(-c3cc(C)no3)s2)c1	87.9
COC(=O)c1ccc2nc(NC(=O)C3CCCCC3)sc2c1	-104.9*
CCOc1ccc(/C=C/C(=O)CCC(=O)O)cc1	-78.8*
O=c1c2c(nc3cc(-c4ccc(F)cc4)[nH]n13)CCC2	-87.4*
O=C(NCC1CCCO1)c1ccc(COc2ccccc2)cc1 (stereo not given)	-77.7*
CC(=O)N1CCc2c(sc(NC(=O)C3COc4ccccc4O3)c2C(N)=O)C1 (stereo not given)	-73.7*
Cc1ccc(NC(=O)c2ccc(CSc3nnc(C)s3)cc2)cc1	-75.0*
Cn1c(/C=C/c2ccc(Cl)cc2)nc2ccccc2c1=O	-180.6*
Cc1ccc(C)c(-c2nc3cc(N)ccc3o2)c1	62.9
CCOC(=O)C1=C(Cc2ccc(C)cc2)C(=O)c2ccccc2C1=O	-65.4*
CCCN=C(C)C1=C(O)c2ccccc2C1=O	-93.6*
COc1ccc(-c2ccc(SCC(=O)NC3CCCCC3)nn2)cc1	-83.0*
Cc1ccc(NC(=O)C(=S)NCc2ccco2)cc1	-134.7*
S=C(NCC1CCCO1)Nc1ccc(Cl)cc1Cl (stereo not given)	-87.4*
Cc1cc(OCC(=O)N(C)Cc2ccccc2)ccc1Br	-67.6*
COC(=O)c1c(NC(=O)c2ccc([N+](=O)[O-])o2)sc2c1CCN(C(C)C)C2	104.9
C/C(=N\Nc1ccc([N+](=O)[O-])cc1)c1cccc(N)c1	-198.6*
O=C(Nc1ccccc1O)c1ccc(C(=O)c2ccccc2)o1	-95.8*
O=C(c1ccccc1)N1CCN2C(=O)c3ccccc3C12c1ccc(Cl)cc1 (stereo not given)	-72.4*
COc1ccc2cc3cc(C(=O)N4CC(C)CC(C)C4)oc3nc2c1 (stereo not given)	-124.7*
CCCCc1c(O)nc(SCC(=O)c2ccccc2)[nH]c1=O	-87.1*
CCc1nnc2c3cnn(-c4ccccc4)c3ncn12	-183.2*
CC(C)(C)n1cnc2cc(NCc3cccs3)ccc21	-102.0*
SMILES	aSyn 5UTR act
C/C(=N\OC(=O)c1ccc(F)cc1)c1sc(-c2ccccc2)nc1C	-158.4*
Nn1c(SCc2ccccc2)nc2ccccc21	-126.5*
O=C1/C(=C\Nc2ccc(OC(F)(F)F)cc2)CCN1c1ncccn1	-200.9*
COc1cc(NC(=S)NC(=O)c2c(OC)cccc2OC)ccc1NC(=O)c1cccs1	-94.5*
Cc1cc(CNC(=O)c2cc(COc3ccc(F)c(F)c3)on2)nn1C	-123.5*
Nc1nc(NCc2cccs2)nn1-c1ccccc1	-66.7*
Cc1cc(=O)oc2cc(NC(=O)c3ccc(OC(F)F)cc3)ccc12	-124.4*
COc1ccc(NC(=O)Nc2ccccc2OC)cc1	-95.8*
Clc1ccc(-c2cc(CN3CCCCC3)no2)cc1Cl	-114.4*
Cc1ccc(-c2nc(C(Cl)Cl)c3ccccc3n2)cc1	92.7
O=c1c(Cl)c(Nc2cccc(Cl)c2)cnn1-c1nc2ccccc2s1	-78.1*
COc1ccc(/C=C/C(=O)Nc2cc(C)nn2-c2nc3ccccc3[nH]2)cc1	-84.9*
COC(=O)N/N=C\C=C\c1ccc2c(c1)OCO2	-134.0*
Cc1cc(C)nc(Sc2ccc3nnnn3n2)n1	-72.4*
CCCCn1cnc2c(sc3nc4c(cc32)CSC(C)(C)C4)c1=O	-104.2*
O=C(Nc1ccc(Cl)cc1)Nc1ccon1	-129.1*
Cc1nc(C(=O)Nc2ccccc2)sc1C1(C)CC(c2cccnc2)=NO1 (stereo not given)	-111.1*
CCOC(=O)Cc1cc(-c2ccc(F)cc2)nc2ccc3ccccc3c12	-63.2*
CN(N=Nc1cccc([N+](=O)[O-])c1)c1ccccc1	-107.5*
CC(C)(C)n1cnc2cc(NC(=O)c3ccccc3)ccc21	-136.6*
Cc1nn(-c2ccccc2)c2sc(C(=O)NC3CC3)cc12	-99.5*
Nc1ccc2oc(CCc3ccccc3)nc2c1	-117.6*
CC(C)Cn1c(/C=N/Nc2nc3ccccc3[nH]2)nc2ccccc21	-337.1*
N#Cc1nc(-c2cccc3ccccc23)oc1NCCN1CCCCC1	-63.3*
Nc1c(C(=O)Nc2ccc3c(c2)OCCO3)nnn1Cc1cccc(F)c1	-176.4*
SMILES	aSyn 5UTR act
CC(C)(C)NC(=S)NNC(=O)c1cccc(Br)c1	-120.6*
Cn1c2ccccc2c2ncn(CCC3=CCCCC3)c(=O)c21	-157.9*
COC(=O)c1ccc(N2OC3(C)C=CC2CC3)cc1 (stereo not given)	-88.5*
O=C(Nc1ccc(-c2nc3ccccc3o2)cc1)c1ccc2c(c1)OCO2	-65.8*
CN1CCN(c2ccc(NC(=O)c3ccc([N+](=O)[O-])o3)cc2Cl)CC1	60.5
O=c1cccccc1NN=C1CCCCC1	-68.8*
O=C(NCc1ccccc1Cl)c1ccc2ccccc2n1	-120.8*
COc1cc(NC(=O)COc2ccccc2Cl)ccc1NC(=O)c1cccs1	-112.9*
COc1ccc(-c2ncc3ccccn23)cc1	-142.3*
CC(c1ccon1)N(C)Cc1cn[nH]c1-c1ccc(-c2ccccc2)cc1 (stereo not given)	-135.2*
CCN(CC)S(=O)(=O)c1ccc(-c2cn3cc(Cl)ccc3n2)cc1	-91.5*
NNC(=O)c1sc(-c2ccc(Cl)cc2)cc1N	-82.0*
Cc1[nH]nc(Nc2ccc(C(C)C)cc2)c1[N+](=O)[O-]	-150.9*
O=C(O)c1ccc(-c2noc(-c3cccc(C(F)(F)F)c3)n2)cc1	-82.6*
Cc1ccc2oc(-c3cccc(NC(=O)c4ccccn4)c3)nc2c1	-95.7*
O=C(Nc1ccccc1OC(=O)c1ccc(Cl)cc1)c1ccc(Cl)cc1	-343.3*
O=C(Nc1cccc(NC(=O)c2ccc(-c3ccc(Br)cc3)o2)c1)c1ccco1	-94.7*
COc1ccc(-c2cn(Cc3ccc(C(=O)c4ccccc4)cc3)nn2)cc1	-161.5*
O=C(Nc1nc2ccc(Cl)cc2s1)c1ccc(Br)o1	-237.0*
COc1ccc(-c2nc3c4ccccc4ccn3c2CN2CCOCC2)cc1OC	-94.7*
CN(C)/C=C/c1onc(-c2ccccc2Cl)c1C#N	-86.7*
COCCCN1CN=C(Nc2nc3ccccc3o2)NC1	-81.7*
COc1ccc(/C=C/C(=O)Nc2cc(C(F)(F)F)ccc2Cl)cc1	-61.6*
Cc1nc2ccc(NC(=O)CCC3CCCC3)cc2s1	-143.5*
Cc1ccc(O)c(NC(=S)NC(=O)/C=C/c2ccco2)c1	-169.8*
SMILES	aSyn 5UTR act
COCCn1c(C)cc(C(=O)CSc2nc3ccccc3c(=O)[nH]2)c1C	-152.3*
Cn1nc(C(=O)NC2CCCCC2)c2c1-c1ccccc1SC2	-98.0*
Cc1cccc(N=c2c([N+](=O)[O-])nn(-c3ccc(Cl)cc3)n2O)c1	-67.6*
CCOc1ccc(/C=C2\CCc3ccccc3C2=O)cc1	-170.2*
COc1cc2c(OC(C)=O)c3c(c(-c4ccc5c(c4)OCO5)c2cc1OC)C(=O)OC3	113.0
Cc1ccc(C(=O)Nc2ccc(N3CCCC3)cc2)cc1	-160.1*
COc1ccc(-c2cc(-c3ccc(C)cc3)n[nH]2)c(O)c1	-143.7*
O=C(CC(=O)c1ccccc1)Nc1ccc2c(c1)OCCO2	-119.3*
Cc1ccccc1C(=O)Nc1nnc(S(=O)(=O)N(C)Cc2ccco2)s1	-71.5*
O=c1/c(=C/c2ccccn2)sc2nc3ccccc3n12	-173.8*
COc1ccc2cc(C(=O)C3CCCN(C(=O)CCc4cnn(C)c4)C3)ccc2c1 (stereo not given)	-82.4*
O=C(C1=NNCC1c1ccccc1)C1OC1c1ccccc1 (stereo not given)	-83.5*
CC1N(C)c2cc(NC(=O)c3ccco3)ccc2C1(C)C (stereo not given)	-81.4*
O=C(c1ccco1)N1CCN(c2ccc(Cl)c(Cl)c2)CC1	-121.4*
COc1cc(C(=S)N2CCCC2)ccc1OCc1ccc(C)cc1	-116.3*
CC(C)c1ccccc1-n1c(SCC(=O)c2ccc3c(c2)NC(=O)CO3)nc2ccccc2c1=O	51.4
